Assay results: the supplement of paper PMC7595190
Unmarked numbers belong to inactive results.

System: MV4-11
Test: CellTox Green cytotoxicity fluorescence relative to DMSO vehicle (fold of vehicle RFU); higher = more cell death (loss of membrane integrity), active = 2 or more
Description: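 Paediatric AML cell lines (MV4-11, CMK, Kasumi-1; 4x10^4 cells/well, 96-well) treated with single compounds from the Selleckchem apoptosis library at 0.01, 0.1 and 1 µM. Cytotoxicity was read with CellTox Green (RFU, Ex 485/Em 520) at 24, 48 and 72 h and normalised to the 0.1% DMSO vehicle. Normalised RFU >= 2 was taken as a successful, cell-killing treatment.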

SMILES	CellTox Green cytotoxicity fluorescence (0.01 µM, 24 h)	CellTox Green cytotoxicity fluorescence (0.01 µM, 48 h)	CellTox Green cytotoxicity fluorescence (0.01 µM, 72 h)	CellTox Green cytotoxicity fluorescence (0.1 µM, 24 h)	CellTox Green cytotoxicity fluorescence (0.1 µM, 48 h)	CellTox Green cytotoxicity fluorescence (0.1 µM, 72 h)	CellTox Green cytotoxicity fluorescence (1 µM, 24 h)	CellTox Green cytotoxicity fluorescence (1 µM, 48 h)	CellTox Green cytotoxicity fluorescence (1 µM, 72 h)
CC(C)c1ccccc1Cc1cc(C(=O)Nc2ccc(S(=O)(=O)c3ccccc3C(C)(C)C)cc2)c(O)c(O)c1O	0.952	0.952	0.957	0.956	0.944	0.945	0.933	1.16	1.84
C=CCc1cccc(/C=N/NC(=O)CN2CCN(Cc3ccccc3)CC2)c1O	0.974	0.955	0.955	0.95	0.951	0.957	0.904	1.07	1.31
O=C1CCC(N2C(=O)c3ccccc3C2=O)C(=O)N1 (stereo unspecified) [Thalidomide]	0.964	0.959	0.973	0.954	0.962	0.958	0.952	0.965	1.12
CC(C)(C)C[C@@H]1N[C@@H](C(=O)N[C@H]2CC[C@H](O)CC2)[C@H](c2cccc(Cl)c2F)[C@]12C(=O)Nc1cc(Cl)ccc12	1.04	1.03	1.05	0.993	1.11	1.22	1.26	2.25 (active)	2.49 (active)
